Data taken from PMC5540273 (PLoS ONE, 2017).
Several values for one entry are separate records, joined by “and”; a condition that tells them apart may be missing. Equal values may be shown once. Read-outs that look alike come from different tables or passages of the source.

Legend:
[1] = test system: T1, MST1; conditions: concentration: 1 μM, replicates: in singlicate, n = 1
T1 construct: gene STK4

[2] = test system: T2, MST2; conditions: concentration: 1 μM, replicates: in singlicate; n = 1
T2 construct: gene STK3

[3] = test system: T3, MST3; conditions: concentration: 1 μM, replicates: in singlicate, n = 1
T3 construct: gene STK24

[4] = test system: MST4; conditions: concentration: 1 μM, replicates: in singlicate, n = 1
[5] = test system: MTOR; conditions: concentration: 1 μM, replicates: in singlicate, n = 1
[6] = test system: MUSK; conditions: concentration: 1 μM, replicates: in singlicate; n = 1
[7] = test system: MYLK2; conditions: concentration: 1 μM, replicates: in singlicate, n = 1
[8] = test system: MYLK4; conditions: concentration: 1 μM, replicates: in singlicate, n = 1
[9] = test system: MYLK; conditions: concentration: 1 μM, replicates: in singlicate, n = 1
[10] = test system: MYO3A; conditions: concentration: 1 μM, replicates: in singlicate, n = 1
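Further: KINOMEscan kinase panel screen.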

| Compound | %Inh [1] | %Inh [2] | %Inh [3] | %Inh [4] | %Inh [5] | %Inh [6] | %Inh [7] | %Inh [8] | %Inh [9] | %Inh [10] | %Inh ([1]; 1 µM) | %Inh ([3]; 1 µM) | %Inh ([4]; 1 µM) | %Inh ([5]; 1 µM) | %Inh ([7]; 1 µM) | %Inh ([8]; 1 µM) | %Inh ([9]; 1 µM) | %Inh ([10]; 1 µM) |
| --- | --- | --- | --- | --- | --- | --- | --- | --- | --- | --- | --- | --- | --- | --- | --- | --- | --- | --- |
| O=C1Cc2cc(Nc3nc(NCc4cccc(S(=O)(=O)C(F)(F)F)c4)ncc3C(F)(F)F)ccc2N1 | 14% | 27% | 0% | 1% | 29% | 0% | 0% | 8% | 2% | 0% |  |  |  |  |  |  |  |  |
| O=C(NCCCN1CCOCC1)c1cccc(Nc2nccc(Nc3ccc(Oc4ccccc4)cc3)n2)c1 [GW663929] | 0% | 34% | 14% | 0% | 12% | 2% | 0% | 25% | 0% | 35% |  |  |  |  |  |  |  |  |
| CCc1nc(-c2cccc(C)c2)c(-c2ccnc(NCc3ccccc3)c2)s1 | 4% | 0% | 4% | 0% | 12% | 12% | 0% | 0% | 0% | 0% |  |  |  |  |  |  |  |  |
| Cl.Cl.Cl.Fc1ccc(-c2ncn(C3CCNCC3)c2-c2ccnc(Nc3ccccc3)n2)cc1 [SB-238039] |  | 0% |  |  |  | 0% |  |  |  |  | 82% and 69% | 12% and 46% | 44% and 0% | 22% and 0% | 43% and 30% | 6% and 0% | 0% and 22% | 4% and 10% |
